Measurements reported in PubChem BioAssay AID2315 (National Center for Advancing Translational Sciences (NCATS), 2010).
In all, about 290,000 compounds went through this assay and about 27,000 (9.3%) were called active. Cut-off read from the data, not from the text of the source: active = inhibition mostly above about 28% (no sharp cut-off); inactive = mostly below about 43%. Only a selection was taken, and actives are over-represented in it overall.

Test: A qHTS for Small Molecule Inhibitors of Shiga Toxin; note: 0% is about no effect
Conditions: Vero cells, Shiga toxin protein synthesis inhibition reporter; at 38.7 µM, stronger effect = higher value

| Structure (SMILES) | inhibition |
| --- | --- |
| O=C(Nc1ccc(Br)cn1)c1ccc([N+](=O)[O-])cc1Cl | 119% (active) |
| CCOc1cc(C)ccc1OCc1nnc(SCC(=O)Nc2cccc(C(=O)O)c2)n1-c1ccccc1 | 9.89% (inactive) |
| Cc1ccc(S(=O)(=O)N2CCC(C(=O)NCC3CCCO3)CC2)cc1 (stereo unspecified) | -25.2% (inactive) |
| COc1ccc(S(=O)(=O)Nc2ccccc2C(=O)N2CCCC2)cc1C | 5.33% (inactive) |
| COc1ccc(/C=N/NS(=O)(=O)c2ccc(NC(C)=O)cc2)cc1 | 24.7% (inactive) |
| COc1ccc(-c2csc(NC(=O)COC(=O)Cc3ccc(Cl)cc3Cl)n2)cc1 | 64% (active) |
| COc1ccc(CNC(=O)[C@H](Cc2c[nH]c3ccccc23)NC(C)=O)cc1OC | -6.62% (inactive) |
| COc1ccccc1N1CC(C(=O)Nc2nnc(SCC(=O)NC(C)C)s2)CC1=O (stereo unspecified) | 4.29% (inactive) |
| O=C(Cn1nnc(-c2ccccc2)n1)NCc1ccccc1 | -10.9% (inactive) |
| CC(c1ccco1)N(C(=O)Nc1ccccc1)C1CCCCC1 (stereo unspecified) | 71.5% (inactive) |
| Cc1ccc2oc(C(=O)N3CCN(C)C[C@@H]3C(C)C)c(C)c2c1 | 42.3% (active) |
| COc1ccc(OCC(=O)NNC(=O)c2cccc(C)c2)cc1 | -7.72% (inactive) |
| Cc1c(CCC(=O)N[C@@H](CC(C)C)C(=O)O)c(=O)oc2c(C)c3oc4c(c3cc12)CCCC4 | -1.24% (inactive) |
| C/C=C(/C)C(=O)O[C@@H]1c2cc3c(c4c2[C@@]2(CO4)C(=O)C(OC)=C(OC)C=C2C[C@@H](C)[C@H]1C)OCO3 | -12.4% (inactive) |
| O=C(Nc1ccccc1)c1ccc2c(c1)OCCCO2 | 58.6% (active) |
| COc1ccc(/C=C(/NC(=O)c2ccccc2)C(=O)Nc2cccc(C(=O)O)c2)cc1 | -15.3% (inactive) |
| O=C1NC(=O)C(c2ccc(Cl)cc2)N1 (stereo unspecified) | -0.685% (inactive) |
| Cc1[nH]c(C)c(S(=O)(=O)N2CCC(C)CC2)c1C(=O)N1CCCC1 | -4.27% (inactive) |
| CCOC(=O)c1c(S(=O)(=O)NCC(=O)Nc2ccc(C)cc2)c(C)n(C)c1C | -5.73% (inactive) |
| COCCCNC(=O)Cn1cc(C(=O)C2CC2)c2ccccc21 | -8.71% (inactive) |
| COc1ccc(C2=NN(C(=O)CCC(=O)O)C(c3cccs3)C2)cc1OC (stereo unspecified) | -6.96% (inactive) |
| CC(C)=CCN1CCN(Cc2cc3ccccc3[nH]2)CC1CCO (stereo unspecified) | 1.5% (inactive) |
| CO/N=C/CC(=O)c1ccc(OC)cc1 | 91.1% (active) |
| CCCNC(=S)N1CCC(NC(=O)c2ccc(OC)cc2)CC1 | 10.3% (inactive) |
| CCOC(=O)[C@@H]1[C@H]2COc3ccc(Br)cc3[C@H]2N2C(=O)N(c3ccc(Cl)cc3)C(=O)[C@@]12C | -8.05% (inactive) |
| O=C(Nc1ccc(NC(=O)c2cccs2)cn1)c1ccco1 | 27.3% (inactive) |
